# USP30 inh: inhibitors of human USP30 deubiquitinase; purified USP30, Ub-rhodamine cleavage fluorescence; hit rate 5.3% among 47,000; Q70CQ3; inhibition, % at 25 µM; AID 1645860
# Target sequence (Q70CQ3 whole entry, looked up): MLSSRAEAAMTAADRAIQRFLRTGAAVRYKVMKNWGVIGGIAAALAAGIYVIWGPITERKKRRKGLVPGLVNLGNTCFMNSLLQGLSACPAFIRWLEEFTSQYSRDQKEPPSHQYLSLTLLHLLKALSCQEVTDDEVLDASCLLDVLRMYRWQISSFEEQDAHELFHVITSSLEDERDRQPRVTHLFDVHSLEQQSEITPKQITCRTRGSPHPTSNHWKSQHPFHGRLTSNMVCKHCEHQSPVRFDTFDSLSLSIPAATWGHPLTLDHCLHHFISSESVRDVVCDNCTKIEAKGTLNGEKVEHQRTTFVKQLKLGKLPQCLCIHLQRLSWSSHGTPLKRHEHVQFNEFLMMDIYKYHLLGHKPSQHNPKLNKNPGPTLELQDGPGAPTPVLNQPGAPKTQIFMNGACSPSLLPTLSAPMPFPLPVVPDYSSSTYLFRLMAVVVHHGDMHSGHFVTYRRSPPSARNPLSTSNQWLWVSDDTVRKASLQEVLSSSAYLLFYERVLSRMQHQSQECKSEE
# USP28 inh: inhibitors of human USP28 deubiquitinase; Q96RU2; AID 1645857; hit rate 3% among 47,000; purified USP28, Ub-rhodamine cleavage fluorescence, 30 min; inhibition, % at 25 µM
# * marks the source's active call; other numbers are inactive results. Sampled rows, rich in hits. Any-hit rate of the full collection: about 7%. No stated cut-off is given here; in the data, active means inhibition above about 30%; inactive means the rest.
SMILES,USP30 inh,USP28 inh
Cc1cccc(NS(=O)(=O)c2cc(C(=O)Nc3ccccc3)ccc2Cl)c1,11,7
O=C(Nc1ccccc1)Nc1ccc2ncccc2c1,-17,7
O=C(Cn1c(=O)n(Cc2ccccc2)c(=O)c2nscc21)NCc1ccco1,-23,14
Cc1ccccc1C(=O)N1CCCC(c2nc(-c3ccncc3)ncc2-c2ccncc2)C1 (stereo not given),19,6
CN1C[C@@]23CN(C(=O)NCCc4ccc(F)cc4)C[C@@H](C[C@@H]2S1(=O)=O)O3,2,-8
CCOc1ccc(Cc2nc(-c3ccc4nnc(C)n4c3)no2)cc1,3,-1
COc1ccc(CNC(=O)c2ncoc2-c2ccc(OC)cc2)cc1,21,25
Cc1cccc(NC(=O)CCS(=O)(=O)c2ccc3c(c2)CC(=O)N3C)c1C,-45,-25
COc1cnc(-c2cccc(C(F)(F)F)c2)nc1Sc1ccccc1,18,8
COc1cccc(-c2ocnc2C(=O)Nc2ccc(C)cc2C)c1,34*,14
Cc1ccc2c(c1)NC(CCC(=O)NCCc1ccc(Cl)cc1)=NS2(=O)=O,59*,27
COc1cccc(C(=O)Nc2ccccc2-c2nc(-c3ccncc3)no2)c1,39*,13
Cn1c(COc2ccccc2)nnc1SCC(=O)Nc1ccc(N2CCOCC2)cc1,31*,58*
O=C1COc2cc(S(=O)(=O)NCc3ccccc3)c(Cl)cc2N1,-9,0
CC1Oc2ccccc2C(=O)N(Cc2ccc(F)cc2)C1=O (stereo not given),9,18
O=C1CC(O)C(C2=CC(=O)c3c(O)cccc3C2=O)O1 (stereo not given),8,83*
Cc1cccc(NC(=O)CCN2C(=O)c3cccnc3Sc3ccccc32)c1C,15,5
CC(C)c1nc(SCc2nc3ccccc3c(=O)n2-c2ccccc2)c2ccccc2n1,-6,-10
CCC(C(=O)Nc1ncc2c(n1)CC(c1ccc(F)cc1)CC2=O)c1ccccc1 (stereo not given),34*,32*
Cc1cccc(NC(=O)c2ccc(C)c(C)c2)c1,-6,34*
N#Cc1cccc(C(=O)N2CCN3C[C@@H](C(N)=O)[C@H](c4ccccc4)[C@H]3C2)c1,14,12
CN1[C@@H](C(=O)NCC2CC2)C[C@@H]2CN(Cc3cccc(C#N)c3)C[C@@H]21,0,8
CCc1ccc(NC(=O)COC(=O)Cn2cnc3ccccc32)cc1,-1,32*
O=C(COc1ccc(F)cc1)Nc1ccc2c(c1)CCC(=O)N2Cc1ccccc1,12,10
CCOC(=O)c1cc2c(ccn2-c2ccc(F)cc2)n1CC(=O)N1CCN(C(=O)c2ccco2)CC1,45*,18
SMILES,USP30 inh,USP28 inh
COc1ccc(-n2ncc(C(=O)N3CCN(c4cc(C)ccc4C)CC3)c2C2CCNCC2)cc1,30*,11
Cn1cc(C(=O)N2CCN(c3ccccc3F)CC2)nn1,0,-2
O=C1CC(c2ccco2)CC2=C1C(c1ccc(Cl)cc1)Nc1ccccc1N2 (stereo not given),-430,-61
CC[C@]12CCCN3CCc4c(n(c5ccccc45)[C@@H](O)C1)[C@@H]32,-4,-40
Cc1ccc2nc(N3CCc4ccccc4C3)c3nncn3c2c1,27,34*
Cc1nc(Nc2ncc(C)s2)cc(C2CN(C(=O)Cc3ccccc3)CCO2)n1 (stereo not given),55*,26
COc1ccc2[nH]cc(S(=O)(=O)c3ccc(C#N)cc3)c(=O)c2c1,19,14
Cc1cc(C)nc(-n2ncc(C#N)c2NC(=O)c2ccc(Br)cc2)n1,-112,-26
Cc1ccc(Nc2nc(N3CCCC3)nc3c2cnn3C)cc1Cl,8,5
COc1ccc(Cn2nnc(C(=O)N3CCSCC3)c2-n2cccc2)cc1,-41,20
O=C(CNc1nc(Nc2ccccc2)nc(Nc2ccccc2)n1)Nc1ccccc1F,22,21
CCOc1ccc(C(=O)Cn2c(=O)n(Cc3ccccc3)c(=O)c3cc(Cl)ccc32)cc1Cl,-16,-13
Cc1ccc(S(=O)(=O)N2CC(C)C(=O)Nc3ccccc32)cc1 (stereo not given),-8,-1
O=[N+]([O-])c1cccnc1-n1ccc(-c2cnc(-c3ccccc3)s2)n1,-145,-14
COc1ccccc1NC(=O)c1nc(-c2cn(-c3cccc(F)c3)nn2)no1,-45,3
CCOC(=O)c1sc2c(c1C)c(=O)n(Cc1ccccc1)c(=O)n2CC(N)=O,55*,0
Cc1cc(C)n2nc(CNc3cccc(Cl)c3)nc2n1,10,73*
O=C(c1cccc(Cl)c1)N1CCN(c2cc(-c3cccnc3)[nH]n2)CC1,-22,-8
Cc1ccc(-n2nc(C)c3c2NC(=O)[C@@H](NC(=O)c2ccccc2)[C@@H]3c2ccc(F)cc2)cc1,-6,48*
Cc1c(-c2noc(-c3ccccc3)n2)nnn1Cc1ccccc1,15,10
Cc1ccccc1Cn1ccc2ccn(Cc3cccnc3)c2c1=O,30*,60*
COc1ccc(NC(=O)c2ccc(-c3ccc(N4CCCC4)nn3)cc2)c(OC)c1,6,13
Cc1ccnc2nc(C(=O)N(CC3CCCO3)c3nc4ccccc4s3)nn12 (stereo not given),-24,-1
Cc1cc(-c2ccc(S(=O)(=O)NC3CC3)s2)on1,3,3
O=C(Cn1c(=O)c2ccccc2n(CC(=O)Nc2ccc(F)c(Cl)c2)c1=O)NCc1ccco1,45*,39*
SMILES,USP30 inh,USP28 inh
CS(=O)(=O)c1ccc(C(=O)N(Cc2cccnc2)C2CCN(Cc3ccccc3S(C)(=O)=O)CC2)cc1,-13,-8
O=C(NCc1csc2ccccc12)c1ccc(Cl)cc1,45*,11
Cc1cc(C)c(CNC(=O)c2cccc3c4c([nH]c23)CCCCC4)c(=O)[nH]1,-452,-100
Cc1ccc(C2(C(=O)N3CCC4(CC3)CC(Oc3ccccc3)CO4)CCOCC2)cc1 (stereo not given),21,6
O=C(NCCCN1CCc2ccccc2C1)c1cc2c(s1)CS(=O)(=O)C2,-26,41*
COc1ccc(CNC(=O)CN(Cc2ccccc2Cl)S(=O)(=O)c2ccccc2)cc1OC,-12,-8
Cc1cc(N2CCCC2c2cncc(-c3ncc[nH]3)n2)ncn1 (stereo not given),15,1
COCCn1cnc2c1c(=O)n(CC(=O)NCc1ccccc1OC)c(=O)n2Cc1ccccc1,45*,10
c1ccc(-c2onc3c2CCCC3)cc1,17,35*
O=C1COc2ccc(NC(=O)N3CCN(C(c4ccccc4)c4ccccc4)CC3)cc2N1,-14,3
COc1ccccc1CNC(=O)CN=C1NS(=O)(=O)C(c2ccc(C)c(C)c2)=C1C,-20,6
CCc1nccn1-c1cccc(C2CCN(C(=O)c3cn[nH]c3C)CC2)n1,12,-2
Cc1cc2ncc(-c3ccsc3)c(N)n2n1,-8,-2
NC(=O)c1ccc(NC(=O)Cc2cc(-c3ccccc3)on2)cc1,-134,-10
CCn1cnc2c1c(=O)n(CC(=O)NCc1ccc3c(c1)OCO3)c(=O)n2Cc1ccccc1,-71,8
COc1ccc(NC(=O)CSc2n[nH]c(C(C)C)n2)c(OC)c1,2,-11
O=c1c2nc(-c3ccc(F)cc3)cn2ccn1-c1ccc2c(c1)CCC2,-64,-25
Cc1cc(SCc2ncon2)c(C)cc1Cl,12,69*
O=C(Cn1cncn1)NCc1cccc(C(F)(F)F)c1,-11,-12
